Data: PubChem BioAssay AID493034 (The Scripps Research Institute Molecular Screening Center, 2011)
The whole screen tested about 2,400 compounds, of which about 2,200 (92%) were called active. So high a share suggests a set chosen from earlier hits. This is one part of the list. A number with no mark means an inactive call.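 The calls were made as follows: active = mean inhibition over triplicate runs exceeds the cutoff derived for the earlier primary screen (cut at about 25% in these data); inactive = the rest.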

molecular target: Platelet-activating factor acetylhydrolase IB subunit alpha2 (Homo sapiens) (UniProt P68402); assay: inhibition of human PAFAH1B2 catalytic subunit – biochemical, fluorescence polarization, FP-rhodamine probe, triplicate, confirmation (AID 493034); settings: recombinant PAFAH1B2, FP-rhodamine probe fluorescence polarization; at 3.39 µM; active compounds read high;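 also: 0% = enzyme with DMSO and 100% = wells lacking PAFAH1B2 protein; inhibitors lower polarization by leaving the probe unbound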
Sequence (P68402 whole entry, looked up): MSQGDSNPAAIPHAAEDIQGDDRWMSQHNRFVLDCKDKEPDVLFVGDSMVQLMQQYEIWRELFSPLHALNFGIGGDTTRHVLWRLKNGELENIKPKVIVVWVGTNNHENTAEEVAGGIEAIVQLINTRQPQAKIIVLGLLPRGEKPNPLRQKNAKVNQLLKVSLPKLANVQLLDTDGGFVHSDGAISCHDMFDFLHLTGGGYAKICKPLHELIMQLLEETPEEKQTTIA

Row | SMILES | inhibition
1 | Nc1ccc2cc(Br)ccc2c1 | 70.6% (active)
2 | O=C(N/N=C/c1c(O)n(Cc2ccc(F)cc2)c(=S)[nH]c1=O)c1ccncc1 | 40.2% (active)
3 | CNC(=O)O/N=C(\N)Cc1csc2ccc(Cl)cc12 | 54.9% (active)
4 | O=C1NC(=O)C(=Cc2ccc(-c3ccc(F)cc3O)o2)C(=O)N1 | 20.5%
5 | Cc1ccc(OCCOc2cccc(C=C3C(=O)NC(=O)NC3=O)c2)cc1 | 36.7% (active)
6 | O=C1CN=C(c2ccccc2)c2ccccc2N1Cc1ccc(C(F)(F)F)cc1 | 57.8% (active)
7 | Cn1c(O)c(/C=C2\N=c3ccccc3=C2CCNC(=S)NC2CC2)c(=O)n(C)c1=O | 84.3% (active)
8 | O=C(O)C1(c2ccc(Cl)cc2)CCC1 | 37% (active)
9 | NP(=O)(OCCCc1ccccc1)Oc1ccccc1 (configuration not stated) | 51.6% (active)
10 | O=c1[nH]c(=S)n(Cc2ccc(F)cc2)c(O)c1C=NCC1CCCO1 (configuration not stated) | 27.5% (active)
11 | O=P(O)(Oc1ccccc1)OC(c1ccccc1)C(F)(F)C(F)(F)F (configuration not stated) | 85.5% (active)
12 | C=C[C@@H]1C[C@@]1(C)[C@@H](NP(=O)(c1ccccc1)c1ccccc1)c1ccccc1 | 29.2% (active)
13 | O=C(O)CCn1cc(C=C2C(=O)NC(=O)NC2=O)c(-c2ccc(Br)cc2)n1 | 36.4% (active)
14 | O=P(NS(=O)(=O)c1ccc(Br)cc1)(Oc1ccccc1)Oc1ccccc1 | 78.1% (active)
15 | O=C1CC(=O)N(Cc2ccccc2)C(=S)N1 | 15.9%
16 | O=C(Cc1ccccc1)NC(Cc1ccc(Cl)cc1)C(=O)O (configuration not stated) | 28.4% (active)
17 | Cc1ccc(-c2nc3ccc(Cl)cc3n2OC(=O)N(C)C)cc1 | 59% (active)
18 | Cc1ccc(S(=O)(=O)NP(=O)(Oc2ccccc2)Oc2ccccc2)cc1 | 51.9% (active)
19 | Cc1ccc2c(c1)=NC(=O)/C(=C/c1c(O)[nH]c(=O)[nH]c1=O)C=2 | 21.7%

Row | SMILES | inhibition
20 | O=c1[nH]c(=S)n(CCC2=CCCCC2)c(O)c1/C=N/Nc1ccccc1 | 29.8% (active)
21 | BrCC(Br)C1CCC(Br)C(Br)C1 (configuration not stated) | 56.7% (active)
22 | Cc1ccc(Sc2ccc(C=C3C(=O)N(C)C(=O)N(C)C3=O)o2)cc1 | 62.6% (active)
23 | O=C(N/N=C/c1c(O)n(Cc2ccc(F)cc2)c(=O)[nH]c1=O)c1ccccc1 | 23.9%
24 | NP(=O)(OCCCc1ccccc1)Oc1ccc(Cl)cc1 (configuration not stated) | 88.8% (active)
25 | O=C(Cc1ccc(N(CCCl)CCCl)cc1)NC(Cc1ccc(Cl)cc1)C(=O)O (configuration not stated) | 63% (active)
26 | O=c1[nH]c(=S)n(Cc2ccc(F)cc2)c(O)c1/C=N/N1CCCCC1 | 38.2% (active)
27 | CC1CC(OP(O)(=S)c2ccc(N(C)C)cc2NC(=O)c2cccs2)CC(C)(C)C1 (configuration not stated) | 17.3%
28 | FC(F)(F)c1cccc(-n2nnnc2C2(N3CCOCC3)CCCCC2)c1 | 23.3%
29 | Nc1ccc(C2(c3ccc(N)cc3)CCCCC2)cc1 | 45.2% (active)
30 | O=c1[nH]c(=S)n(Cc2ccc(F)cc2)c(O)c1/C=N/N1CCCCCC1 | 27.4% (active)
31 | O=S(=O)(c1ccc(Cl)cc1)c1ccc(Cl)cc1 | 42.9% (active)
32 | COC(=O)C1=C(c2ccc(C(C)=O)cc2)C[C@@H]2CC[C@H]1N2C(=O)NCc1ccc(F)cc1 | 23.9%
33 | O=P(NS(=O)(=O)c1ccc(Cl)cc1)(Oc1ccccc1)Oc1ccccc1 | 81.3% (active)
34 | CNC(=O)Oc1ccc(C(=O)N2c3ccccc3NC(=O)C2C)cc1 (configuration not stated) | 43.6% (active)
35 | COC(=O)C1=C(c2ccc(C(C)=O)cc2)C[C@@H]2CC[C@H]1N2C(=O)NCc1ccc(C(F)(F)F)cc1 | 28% (active)
36 | O=C(O)c1c[nH]c2ccc(S(=O)(=O)N(CCCl)CCCl)cc12 | 26% (active)
37 | O=C(OCCN1CCOCC1)C1(c2ccccc2)CCCC1 | 32.4% (active)
